In the library only some 9.5% were active in any assay of this set; here they are far more common.
NS1 function inh – blocks influenza NS1 protein function | Potency, µM (titrated, usually from 46.1 µM), inactives show at the top dose activity, positive = more growth | 270,000 tested, 0.4% active; also: actives are rising curves; nearly all actives have a fitted effect of over 50% in size
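S. cerevisiae expressing influenza A NS1, grown in glucose, washed, then diluted 1:100 into pH 6.0 -URA galactose medium with 23 nl compound. Growth recovery read as OD600; NS1-free strain serves as control.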
Pf growth 48h – inhibits P. falciparum growth in the first generation, 48 h | P. falciparum luciferase growth in erythrocytes, 48 h | Potency, µM (series often up to 28.7 µM), inactives show at the highest dose activity change, negative = inhibition, hits mostly inhibitors | 310,000 tested, 5.9% active | AID 504832; active = well fitted inhibition curve with a large enough effect; inconclusive = small, poorly fitted or top-dose-only effect, or another doubt; inactive = no such curve, though single readings can be large or run the other way; also: % is scaled to controls: 0 for no effect and ±100 for the full control effect
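Luciferase-expressing parasites in RBCs, 2% Hct / 0.1% parasitemia final; RPMI 1640 + 0.5% Albumax; 37 C, 5% CO2, one generation; luminescence read-out, lower signal = inhibition.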
SARS PLpro yeast – blocks SARS-CoV papain-like protease in a yeast assay | Potency, µM (top dose mostly 32.9 µM), for the others: at the top dose activity, positive = growth rescue, hits mostly activators | AID 485353 | S. cerevisiae expressing SARS-CoV PLpro, growth rescue | 330,000 tested, 0.19% active; also: 0% is about no effect; nearly all actives have a fitted effect of over 55% in size
Pf growth 96h – inhibits malaria parasite growth, 96 h; P. falciparum luciferase reporter growth, 96 h; Potency, µM (highest dose often 28.7 µM), without a hit: top-dose activity change, negative = inhibition, most hits filed as inhibitors; 320,000 tested, 6.9% active; active = well fitted inhibition curve with a large enough effect; inconclusive = small, poorly fitted or top-dose-only effect, or another doubt; inactive = no such curve, though single readings can be large or run the other way; also: % is scaled to controls: 0 for no effect and ±100 for the full control effect
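Cell-based qHTS: luciferase-tagged P. falciparum in erythrocytes (2% hematocrit, 0.05% parasitemia final) incubated with compounds for 96 hours, 37 C, 5% CO2; luciferase detection reagent then added and luminescence measured.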
RE007 growth inh – less growth of the S. pombe RE007 Vpr strain | S. pombe RE007 Vpr strain, BacTiter-Glo ATP luminescence, 24 h | Potency, µM (series often up to 92.2 µM), inactives show at the top dose activity change, negative = less growth, actives largely listed as inhibitors | 360,000 tested, 0.21% active; active = well fitted falling curve with a large enough effect; inconclusive = small, poorly fitted or top-dose-only effect; inactive = no such curve, though single readings can be large or run the other way; also: % is scaled to controls: 0 for no effect and ±100 for the full control effect; nearly all actives have a fitted effect of over 50% in size
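Fission yeast RE007 carrying one integrated HIV-1 vpr copy, seeded at OD 0.01 in PMG+AL medium with 23 nL pinned compound. Grown 24 h at 30 degrees; viability read by BacTiter-Glo luminescence after 5 min.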
Starred values were filed as active, the others as inactive; ? = inconclusive; / = no result shown. Unless noted, calls follow the shape of the full dose curve. Potency is read from the fitted curve at half-maximal effect.

SMILES | NS1 function inh | Pf growth 48h | SARS PLpro yeast | Pf growth 96h | RE007 growth inh
CC(=O)Nc1ccc(N2C(C(C)=O)=NN(c3ccc(Cl)cc3)C2c2sccc2C)cc1 (stereo not given) | -10% | 9.3µM* | -7% | ? | -9%
CC1CCN(c2ccc(C(=O)O)cc2N)CC1 | 0% | 35% | 4% | 3.3µM* | 5%
Cc1c(NS(=O)(=O)c2cc(C(=O)NCc3cccnc3)cc(Cl)c2Cl)c(=O)n(-c2ccccc2)n1C | / | 12µM* | -4% | ? | -12%
COc1ccc(/C=N/N=C/c2ccc(OC)c(OC)c2)cc1OC | 8% | 3.7µM* | 0% | 117% | ?
Cc1[nH]c(=O)[nH]c(=O)c1S(=O)(=O)N1CCC(C(=O)N2CCN(c3cccc(C(F)(F)F)c3)CC2)CC1 | / | 10µM* | -2% | 18% | -13%
O=C(OCc1ccccc1)N1CCC2CC1c1cc(N3CCN(S(=O)(=O)c4cccc5ccccc45)CC3)ccc12 (stereo not given) | / | / | / | / | 6%
Cc1ccc(-n2cnc3cc(NCc4cccs4)ccc32)cc1 | -88% | / | -32% | ? | 22µM*
O=c1c2ccccc2nc(/C=C/c2ccccc2O)n1-c1ccccc1O | -36% | ? | -3% | ? | /
CC1(C)CC(=O)C(C=Nc2ccc(NC3=C(C#N)C(=O)CC(C)(C)C3)cc2)=C(O)C1 | 6% | -13% | 2% | 13% | 1%
O=C(NC1CCCc2c1cnn2-c1ccc(F)cc1F)c1ccccc1N1CCOCC1 (stereo not given) | -71% | ? | -11% | 4.1µM* | 14%
COc1ccc(C2SCCN2C(=S)Nc2cccc(C(F)(F)F)c2)cc1 (stereo not given) | -8% | 2.3µM* | -19% | 9.3µM* | -20%
Cc1cc(=O)[nH]c(SCc2cccc3ccccc23)n1 | -9% | -3% | -2% | 3.7µM* | 0%
CN(Cc1cccc(F)c1)C(=O)c1cc(S(=O)(=O)N2CCOCC2)ccc1N1CCCC1 | / | ? | -5% | ? | -2%
CC(C)CC(=O)NC(=S)Nc1ccc(NC(=O)c2ccco2)cc1 | 11% | ? | -7% | 6.6µM* | 11%
OCC1(Cc2ccc(Cl)cc2)CCN(Cc2ccccc2F)CC1 | 5% | 13µM* | 0% | ? | -8%
COc1ccc(OCC(=O)Nc2ccc(C)c(S(=O)(=O)N(C)C)c2)cc1 | / | -10% | -1% | -21% | 2%
CNCCCC12CCC(c3ccccc31)c1ccccc12 | -5% | 12µM* | -14% | ? | -4%
Cc1cc(C)nc(N/N=C/c2ccc(Cl)cc2)n1 | 12% | -6% | 0% | -9% | -17%
C=CCNS(=O)(=O)c1ccc(OC)c(C)c1 | ? | 0% | 0% | / | 4%
COc1cc(OC)cc(N(C(=O)c2snc(C(N)=O)c2N)C(C(=O)NCC2CCCO2)c2ccc(C)o2)c1 (stereo not given) | 21% | 4.7µM* | 2% | 36% | /
CC1CCN(c2c(NCC3CCC(C(=O)NC4CCCCCC4)CC3)c(=O)c2=O)CC1 (stereo not given) | 1% | ? | 3% | ? | -4%
CCOC(=O)C1CCN(C(=O)c2ccc(N3CCCC3=O)cc2)CC1 | / | ? | 2% | -24% | 1%
Cc1cc2c(cc1C)C(c1ccsc1)CC(=O)N2 (stereo not given) | / | 95% | 1% | 4.7µM* | -24%
O=C(c1ccc([N+](=O)[O-])s1)N1CCN(c2ncccn2)CC1 | / | / | / | / | -16%
Cc1cnc(C(=O)Nc2ccc(S(=O)(=O)NCC(C)C)cc2)cn1 | 4% | ? | 0% | 9.3µM* | -4%
SMILES | NS1 function inh | Pf growth 48h | SARS PLpro yeast | Pf growth 96h | RE007 growth inh
C#CCOCCOCCOCCNc1nc(N2CCN(C(=O)[C@H]([C@@H](C)CC)n3cc([C@@H](N)CC(C)C)nn3)CC2)nc(N2CCN(C(=O)[C@H]([C@@H](C)CC)n3cc([C@@H](N)CC(C)C)nn3)CC2)n1 | -2% | 1.7µM* | -1% | 1.9µM* | 13%
c1ccc(Cn2nnnc2CN2CCN(Cc3ccc4c(c3)OCO4)CC2)cc1 | -3% | -8% | -2% | 68% | -10%
CCN(CC)CCNC(=O)c1ccccc1C(=O)c1ncc[nH]1 | 5% | -14% | 1% | 1.7µM* | 2%
Cc1ccc(CN2CC(N3CCN(C)CC3)CS2(=O)=O)cc1 (stereo not given) | / | / | / | / | -7%
O=c1ccc(-c2nc3cc(Cl)ccc3n2Cc2ccccc2)c[nH]1 | 1% | ? | -1% | 9.3µM* | -20%
CC(C)Cn1c(N2CCN(CC(=O)Nc3ccc(Cl)cc3)CC2)nc2ccccc21 | 3% | 9% | 1% | 27% | -1%
O=Cc1cccn1-c1c(C(=O)O)cnn1-c1ccccc1 | / | 16% | -2% | 10µM* | -6%
O=C(COc1ccccc1)NCC(=O)N/N=C/c1ccc(Cl)cc1 | 2% | -3% | 1% | -10% | -1%
Oc1ccc2nnc3c(Br)cnn3c2c1 | -30% | 14% | -9% | 35% | /
CC(=O)Nc1cccc(-c2csc(NCc3ccccc3)n2)c1 | 2% | ? | -1% | 10µM* | -15%
CCOc1cc(Br)ccc1S(=O)(=O)NCc1ccccc1 | -59% | 20% | -2% | 29% | 2%
COc1ccc(N(CC(=O)NC2CCCCC2C)S(=O)(=O)c2c(C)nn(C)c2C)cc1 (stereo not given) | 6% | ? | -1% | ? | -5%
COCCN(CC1CCCN(C2Cc3ccccc3C2)C1)C(=O)c1ccc(C(C)=O)cc1 (stereo not given) | -2% | ? | -7% | 49% | -6%
COC(=O)c1ccc(Cn2cnc3c(sc4nc(N5CCOCC5)c5c(c43)CCCC5)c2=O)o1 | ? | 1.7µM* | -6% | 26% | 2%
O=C(Nc1ccc(Cl)cc1)C1Cc2c(-c3ccccc3)ccnc2O1 (stereo not given) | / | / | / | / | -20%
COC(=O)c1ccc(NC(=O)C(=O)N2CCN(C(=S)Nc3cccc(C)c3C)CC2)cc1 | 11% | 3% | -35% | 0.47µM* | -13%
CN(Cc1nc2ccccc2c(=O)[nH]1)C(=O)c1ccc(S(=O)(=O)N(C)C)cc1 | 2% | / | 15% | ? | -8%
CNc1ccc2oc(C[C@H]3O[C@@]4(CC[C@H]3C)O[C@H]([C@H](C)C(=O)c3ccc[nH]3)[C@H](C)C[C@H]4C)nc2c1C(=O)O | -46% | 0.93µM* | -10% | 0.41µM* | ?
COc1ccccc1NS(=O)(=O)c1cccc(C(=O)N2CCN(Cc3ccc4c(c3)OCO4)CC2)c1 | / | ? | 1% | ? | -12%
Cc1cc(C)cc(NC(=S)N2CC(C)OC(C)C2)c1 (stereo not given) | 6% | -7% | 2% | 2.1µM* | 15%
C/C(N=Nc1nc2ccccc2s1)=N\Nc1ccccc1O | -18% | 2.6µM* | -13% | 8% | ?
CN(CC(=O)Nc1ccc(S(=O)(=O)N2CCCC2)cc1)Cc1cccc(Cl)c1Cl | -20% | -28% | -27% | 9.3µM* | 17%
